In PubChem BioAssay (EPA / NIEHS):
Inconclusive results are not listed. Active and inactive are the calls of the source. How the source made its calls, unless noted: active means hit-call score of the fitted dose curve at least 0.9, where 1 is the maximum; inconclusive means response in the unintended direction; inactive means score below 0.9.

Each compound was assayed on Monokine induced gamma interferon (MIG), CXCL9 (gene 4283) (assay: BSK_3C_MIG: BioMAP Diversity Plus: 3C Assay for Monokine induced gamma interferon (MIG) Biomarker Activity (AID 2283021; active means hit-call score of the fitted dose curve at least 0.9, where 1 is the maximum; inactive means score below 0.9;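 on AC50: MIG protein level measured by immunoassay in the treated endothelial cultures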)). Settings: primary human endothelial cells (HUVEC); actives raise or lower the signal.
Summary of the method: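 Endothelial primary cells (human umbilical vein) are dosed with test chemical in the 3C system. MIG levels are measured by ELISA at 24 h and fitted in both directions relative to DMSO.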

AC50, active:
CN(C)c1ccc(C(=C2C=CC(=[N+](C)C)C=C2)c2ccc(N(C)C)cc2)cc1 9.93 µM, CCCCCCCCOC(=O)c1cc(O)c(O)c(O)c1 39.3 µM, CC(C)(c1cc(Br)c(O)c(Br)c1)c1cc(Br)c(O)c(Br)c1 37.1 µM, Cc1cc(F)ccc1-c1cc(N2CC[C@@H](O)[C@H]2CO)ncc1N(C)C(=O)C(C)(C)c1cc(C(F)(F)F)cc(C(F)(F)F)c1 12.9 µM, CCN(CC)C(=O)c1cc(S(=O)(=O)Cc2ccccc2)c(N2CCC(c3ccccc3)CC2)cc1N(CC)CCN(C)C 29.9 µM, CN1C(=O)N(c2ccccc2Br)Cc2cnc(Nc3ccc4c(c3)OCC(CO)O4)nc21 (stereo not drawn) 25.3 µM

outcome, inactive:
O=c1ccc2ccccc2o1, c1ccc2n[nH]nc2c1, CCN(Cc1cccc(S(=O)(=O)O)c1)c1ccc(C(=C2C=CC(=[N+](CC)Cc3cccc(S(=O)(=O)O)c3)C=C2)c2ccccc2S(=O)(=O)[O-])cc1, CC[C@@H]1C[C@H](N(Cc2cc(C(F)(F)F)cc(C(F)(F)F)c2)C(C)=O)c2cc(C(F)(F)F)ccc2N1C(=O)OC(C)C, CCN(Cc1cccnc1)C(=O)c1cccc(Cl)c1[C@]1(C)C(=O)N(Cc2ccc(OC)cc2OC)c2ccc(Cl)cc21, Cc1ccc2oc(CN(Cc3ccccc3)C(=O)Nc3c(F)cc(F)cc3F)c(-c3ccc(Cl)cc3)c2c1, C[C@]12CC[C@@H]3c4ccc(O)cc4CC[C@H]3[C@@H]1CCC2=O, Cc1c2ccccc2c(C)c2c1ccc1ccccc12, CC1=CC(=O)/C(=C(/C)O)C(=O)O1, CCCCCCCCOc1ccc(C(=O)c2ccccc2)c(O)c1, COCC(C)OCC(C)OCC(C)O (stereo not drawn), CCCOC(=O)c1cc(O)c(O)c(O)c1, COc1cccc([C@H](O)C2CCN(CCc3ccc(F)cc3)CC2)c1OC, CC1(C)NC(=O)N(c2ccc([N+](=O)[O-])c(C(F)(F)F)c2)C1=O, c1ccc(C[n+]2cccc3ccccc32)cc1, Cc1oc2c(NC(=O)c3c(Cl)cccc3Cl)cccc2c1C(C)(C)O

Each compound was assayed against human Vitamin D Receptor (VDR), VDR (gene 7421) (UniProt P11473) (assay: ATG_VDR_TRANS: Attagene TRANS-FACTORIAL HepG2 Assay for human Vitamin D Receptor (VDR) (AID 2283022)). Settings: not given.
Summary of the method: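 Fluorescence of labelled reporter cDNA fragments, resolved by capillary electrophoresis, gives mRNA induction after 24 h treatment of HepG2 cells carrying transfected Gal4-fusion reporter units. Activity is fitted in the positive direction with DMSO as baseline.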

Sequence of human Vitamin D Receptor (VDR), VDR (gene 7421) (P11473 whole entry, looked up, the tested form may be a part): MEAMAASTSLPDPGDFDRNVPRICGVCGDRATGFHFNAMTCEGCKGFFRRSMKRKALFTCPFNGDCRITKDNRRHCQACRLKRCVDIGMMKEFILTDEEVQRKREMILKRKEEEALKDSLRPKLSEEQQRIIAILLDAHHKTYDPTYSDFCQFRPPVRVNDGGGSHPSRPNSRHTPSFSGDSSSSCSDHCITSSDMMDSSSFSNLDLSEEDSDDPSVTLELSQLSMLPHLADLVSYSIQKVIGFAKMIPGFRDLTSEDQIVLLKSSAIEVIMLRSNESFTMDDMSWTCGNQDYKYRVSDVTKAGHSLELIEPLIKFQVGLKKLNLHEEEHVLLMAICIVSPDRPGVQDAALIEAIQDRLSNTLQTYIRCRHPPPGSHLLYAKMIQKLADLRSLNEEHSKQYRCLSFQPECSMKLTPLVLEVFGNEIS

outcome, inactive:
NC(=O)c1nc(-c2cccc(-c3cc(F)ccc3OCC(F)(F)C(F)(F)F)c2)n[nH]1, CCCCCCCCCCCC[N+](C)(C)C, CC[C@H](NC(=O)c1cc(F)ccc1NS(=O)(=O)c1cccc2cccnc12)c1ccccc1, CN(C)C(=O)C1(N2CCCCC2)CCN(CC[C@@]2(c3ccc(Cl)c(Cl)c3)CN(C(=O)c3ccccc3)CCO2)CC1, CCCCOC(=O)CC(CC(=O)OCCCC)(OC(C)=O)C(=O)OCCCC, Clc1ccccc1C(c1ccccc1)(c1ccccc1)n1ccnc1, Cc1occc1C(=O)Nc1ccc(C(=O)N2CCC(F)(F)/C(=C\C(=O)N3CCC(N4CCCCC4)CC3)c3ccccc32)cc1, Cc1cn([C@H]2C[C@H](N=[N+]=[N-])[C@@H](CO)O2)c(=O)[nH]c1=O, Oc1ccc2ccccc2c1, COc1ccc2cc(S(=O)(=O)N[C@H](CC(=O)N[C@H](Cc3ccc(CN4[C@H](C)CCC[C@@H]4C)cc3)C(=O)N(C)C(C)C)c3ccc4c(c3)OCO4)ccc2c1, CCCCCCCCCC(=O)O, CC(C)(C)c1csc(-c2cc3cc(OCc4ccccc4CC(=O)O)ccc3o2)n1, CC(C)(c1cc(Br)c(O)c(Br)c1)c1cc(Br)c(O)c(Br)c1, CCN(Cc1cccc(S(=O)(=O)O)c1)c1ccc(C(=C2C=CC(=[N+](CC)Cc3cccc(S(=O)(=O)O)c3)C=C2)c2ccccc2S(=O)(=O)[O-])cc1, CC[C@@H]1C[C@H](N(Cc2cc(C(F)(F)F)cc(C(F)(F)F)c2)C(C)=O)c2cc(C(F)(F)F)ccc2N1C(=O)OC(C)C, CCN(Cc1cccnc1)C(=O)c1cccc(Cl)c1[C@]1(C)C(=O)N(Cc2ccc(OC)cc2OC)c2ccc(Cl)cc21, Cc1ccc2oc(CN(Cc3ccccc3)C(=O)Nc3c(F)cc(F)cc3F)c(-c3ccc(Cl)cc3)c2c1, Cc1cc(F)ccc1-c1cc(N2CC[C@@H](O)[C@H]2CO)ncc1N(C)C(=O)C(C)(C)c1cc(C(F)(F)F)cc(C(F)(F)F)c1, CC1=CC(=O)/C(=C(/C)O)C(=O)O1, CCCCCCCCOc1ccc(C(=O)c2ccccc2)c(O)c1, CCCOC(=O)c1cc(O)c(O)c(O)c1, COc1cccc([C@H](O)C2CCN(CCc3ccc(F)cc3)CC2)c1OC, CC1(C)NC(=O)N(c2ccc([N+](=O)[O-])c(C(F)(F)F)c2)C1=O, c1ccc(C[n+]2cccc3ccccc32)cc1, Cc1oc2c(NC(=O)c3c(Cl)cccc3Cl)cccc2c1C(C)(C)O

AC50, active:
CCCCCCCCOC(=O)c1cc(O)c(O)c(O)c1 55 µM
